Dicer processing – inhibitors of human Dicer processing of pre-microRNA | Q9UPY3 | cat-ELCCA pre-miR-21 Dicer processing, chemiluminescence; hits give high values | z-score at 25 µM | 47,000 tested, 6% active; in the data active = z-score above about 3, passing the limit was not always enough;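 also: plate controls were vehicle for no effect and no enzyme for full effect; higher signal means more uncleaved substrate so more Dicer inhibition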
Target sequence (Q9UPY3 whole entry, looked up): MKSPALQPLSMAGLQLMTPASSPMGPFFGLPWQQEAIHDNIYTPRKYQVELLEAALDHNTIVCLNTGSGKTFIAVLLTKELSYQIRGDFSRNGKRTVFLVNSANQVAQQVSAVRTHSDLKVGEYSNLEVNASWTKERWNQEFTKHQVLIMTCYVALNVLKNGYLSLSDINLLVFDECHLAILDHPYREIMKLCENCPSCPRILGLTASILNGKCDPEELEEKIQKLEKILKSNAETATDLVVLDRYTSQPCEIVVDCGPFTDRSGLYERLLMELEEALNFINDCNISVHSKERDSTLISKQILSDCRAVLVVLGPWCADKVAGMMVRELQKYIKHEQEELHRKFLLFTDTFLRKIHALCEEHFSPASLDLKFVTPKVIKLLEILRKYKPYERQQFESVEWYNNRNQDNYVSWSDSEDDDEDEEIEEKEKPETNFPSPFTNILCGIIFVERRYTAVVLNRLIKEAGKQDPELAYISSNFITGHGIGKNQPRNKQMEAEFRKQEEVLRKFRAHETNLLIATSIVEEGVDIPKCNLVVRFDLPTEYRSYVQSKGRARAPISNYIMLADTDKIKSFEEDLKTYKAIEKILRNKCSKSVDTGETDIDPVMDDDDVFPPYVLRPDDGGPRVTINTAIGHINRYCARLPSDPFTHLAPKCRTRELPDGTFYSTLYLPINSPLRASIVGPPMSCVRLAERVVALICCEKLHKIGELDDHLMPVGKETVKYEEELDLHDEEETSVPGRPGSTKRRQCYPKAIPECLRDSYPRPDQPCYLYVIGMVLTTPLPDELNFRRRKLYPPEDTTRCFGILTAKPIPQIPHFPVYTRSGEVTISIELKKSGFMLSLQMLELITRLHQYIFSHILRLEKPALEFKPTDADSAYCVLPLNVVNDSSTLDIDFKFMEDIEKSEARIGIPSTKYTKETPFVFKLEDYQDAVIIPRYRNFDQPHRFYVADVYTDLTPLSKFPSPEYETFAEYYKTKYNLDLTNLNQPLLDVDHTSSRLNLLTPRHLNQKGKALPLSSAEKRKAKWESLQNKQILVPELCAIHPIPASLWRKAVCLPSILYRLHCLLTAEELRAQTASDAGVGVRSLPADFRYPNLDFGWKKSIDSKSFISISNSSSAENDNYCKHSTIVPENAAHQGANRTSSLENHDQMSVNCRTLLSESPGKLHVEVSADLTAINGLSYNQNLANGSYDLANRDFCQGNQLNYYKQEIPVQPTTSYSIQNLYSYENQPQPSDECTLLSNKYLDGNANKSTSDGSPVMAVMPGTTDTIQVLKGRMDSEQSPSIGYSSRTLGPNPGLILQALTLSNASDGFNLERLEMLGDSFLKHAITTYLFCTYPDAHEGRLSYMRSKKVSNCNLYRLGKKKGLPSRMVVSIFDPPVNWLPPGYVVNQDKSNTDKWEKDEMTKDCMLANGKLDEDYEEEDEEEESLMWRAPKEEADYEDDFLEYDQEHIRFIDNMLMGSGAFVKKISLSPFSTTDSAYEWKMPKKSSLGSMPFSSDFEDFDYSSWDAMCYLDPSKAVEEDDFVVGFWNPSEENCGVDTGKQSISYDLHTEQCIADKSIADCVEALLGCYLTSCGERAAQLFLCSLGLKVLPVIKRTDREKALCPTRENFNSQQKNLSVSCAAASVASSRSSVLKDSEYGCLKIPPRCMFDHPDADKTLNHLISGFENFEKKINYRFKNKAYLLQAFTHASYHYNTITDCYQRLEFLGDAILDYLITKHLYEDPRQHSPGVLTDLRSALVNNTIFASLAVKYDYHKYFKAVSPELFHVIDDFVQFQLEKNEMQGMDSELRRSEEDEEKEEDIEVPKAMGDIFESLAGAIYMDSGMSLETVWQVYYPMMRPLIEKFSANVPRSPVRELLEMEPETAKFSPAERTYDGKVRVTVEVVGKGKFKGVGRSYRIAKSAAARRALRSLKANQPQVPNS
* hit, by the source's call. Many of the other results were omitted from the sample, so hits are more common in it than they were.

SMILES	Dicer processing
O=C(Nc1ccc(Cl)cc1OC(F)(F)F)c1cccc(C(F)(F)F)c1	0
Cc1nn(-c2ccc(Cl)cc2)c2nc(-c3ccco3)cc(C(F)(F)F)c12	4.7*
CCCN/C(C)=C(/C(=O)OCC)C(=S)Nc1ccc(OCC)cc1	2
CCCS(=O)(=O)/C(C#N)=C\OCC	-2.8
CC(C)(O)C#Cc1ccc(/C=N/Nc2ccc(I)cc2)cc1	-0.48
COc1ccc(Nc2sc(C(C)=O)cc2[N+](=O)[O-])cc1	1.4
O=c1oc(-c2ccccc2Br)nc2ccccc12	4.6*
Cc1c(N2C(=O)c3cccc4cccc(c34)C2=O)c(=O)n(-c2ccccc2)n1C	4.4*
CCOC(=O)CSc1nc(C2CC2)cc(-c2ccccc2)c1C#N	3.7*
C=CCOc1ccc(C(=O)N(Cc2ccc(OC)c(OC)c2)C2CCS(=O)(=O)C2)cc1 (stereo unspecified)	1.4
Cc1ccc(-n2nc(C)c3c(C)cc(=O)oc32)cc1Cl	0.61
O=C1C2C3c4ccccc4C(c4ccccc43)C2C(=O)N1CCO (stereo unspecified)	4.6*
COc1ccc2c(c1)nnc1nnc(SCC(=O)O)n12	-0.99
COc1ccc(C(c2c[nH]c3ccccc23)c2c[nH]c3ccccc23)cc1OC	-0.04
COC(=O)C(O)(c1ccc(N(C)C(=O)Nc2ccc(F)c(Cl)c2)cc1)C(F)(F)F (stereo unspecified)	0.05
Cc1nc2ccccn2c1-c1ccnc(SCC(=O)c2cccc(C(F)(F)F)c2)n1	-2.1
CC(=O)CSc1ccc(C(F)(F)F)cc1[N+](=O)[O-]	-2.8
CCCC(=O)n1c(=O)oc2cc(Br)ccc21	4*
O=C1Nc2ccccc2/C1=C\C1CC2C=CC1C2 (stereo unspecified)	2.9
CCOc1cc(C2Nc3ccc4ccccc4c3C3=C2C(=O)CCC3)ccc1O (stereo unspecified)	1.7
O=C(C1=NNCC1c1ccccc1)c1ccc2ccccc2c1 (stereo unspecified)	4.3*
O=C1c2ccccc2C(=O)N1c1ccc([N+](=O)[O-])cc1	-1.1
CC(C)CC(=O)N1CCN(CC2CC=CCC2)CC1 (stereo unspecified)	1.6
O=c1c(Cl)c(N2CCN(c3ccccc3)CC2)cnn1-c1ccccc1	0.31
Cn1c(=O)c2c(nc(NCCc3ccc(O)cc3)n2C)n(C)c1=O	-1.2
SMILES	Dicer processing
CCn1cnc(C(=O)NC)c1C(=O)NC	0.68
CC(C)NC(=O)CCSc1nc(-c2ccco2)cc(C(F)(F)F)n1	0.98
O=c1cc(CSc2ccc(Cl)cc2)[nH]c2[nH]n(-c3ccccc3)c(=O)c12	5.4*
CCOC(=O)c1c(C)csc1NC(=O)/C(C#N)=C/c1ccc(O)cc1	0.68
Cc1cc(NC(=O)c2ccc(Cl)cc2Cl)n(C)n1	-0.87
COc1cccc(C2=NN(S(C)(=O)=O)C(c3cn(-c4ccccc4)nc3-c3ccccc3)C2)c1 (stereo unspecified)	-1.2
CSc1ccc(C2N=C(N)Nc3nc4ccccc4n32)cc1 (stereo unspecified)	-1.5
O=C(NC(=O)c1c(Cl)cccc1Cl)Oc1ccc(C(F)(F)F)cc1	-0.94
Cc1nc2sc3c(N4CCOCC4)ncnc3c2c2c1COC(C)(C)C2	1.9
CC(C)(CC(=O)O)CC(=O)Nc1ccc2c(c1)OCO2	-0.24
COc1ccc(S(=O)(=O)N2c3ccc(C)cc3C(C)=CC2(C)C)cc1	-1
Nc1ccc2nc(-c3ccccc3)oc2c1	4*
CC(=O)Nc1nc(NC(C)=O)nc(N2CCCCC2)n1	-0.69
Cc1ccnc(SCC(=O)n2c(C)c(C)c3ccccc32)n1	3.5*
CC(C)(C)OC(=O)N/N=C\c1cccc2ccccc12	-1.2
COc1ccc2nc(C)cc(Cl)c2c1	2.7
CC1(C)Cc2cccc(C(=O)NCC3COc4ccccc4O3)c2O1 (stereo unspecified)	-0.31
COc1c(Br)cc(-c2noc(CSc3ccccc3)n2)cc1Br	0.97
COc1ccc(Sc2ccc(C)cc2)c([N+](=O)[O-])c1	0.77
N#Cc1cnc(N2CCN(c3ccccc3)CC2)nc1N	-0.2
CN1C(=O)CC(NCc2ccc(S(N)(=O)=O)cc2)C1=O (stereo unspecified)	3.2*
CCCC(=O)NNc1ncc(C(=O)OCC)c(C(F)(F)F)n1	2.7
COc1ccc(CNc2nc3ccccc3n2C)cc1OC	1.8
CCc1cccc(CC)c1NC(=S)NN	3.1*
CC(C)(O)C#Cc1ccc(/C=N/O)cc1	0.25
SMILES	Dicer processing
CCOC(=O)N1CCC(N2CCN(S(C)(=O)=O)CC2)CC1	5*
CCSC1=C(C#N)C(=O)NC(c2ccc(O)c(OC)c2)S1 (stereo unspecified)	-0.13
C=CCN(c1ccccc1C(=O)NCC(=O)O)S(=O)(=O)c1cccc(C)c1	-0.5
NC(=Nc1ccccc1)SCc1ccc([N+](=O)[O-])cc1	-1.4
O=C1/C(=C\c2cccs2)N=C(c2ccccc2)N1Cc1ccc(Cl)cc1	-0.52
COc1cc(/C=C2/N=C(c3ccccc3)NC2=O)cc(OC)c1OC	-0.05
Cn1c(=O)[nH]c(=O)c2c1nc(NCCCn1ccnc1)n2CCCc1ccccc1	-0.33
Cc1nn(-c2ccccc2)c(N)c1C(N)=S	-1.1
O=C1CC2(CCCC2)C(=O)N1CCNc1nccc(C(F)(F)F)n1	-1.4
COc1ccc(C(=O)/C(C#N)=C/N2CCc3ccccc3C2)cc1	1.9
Cc1cc(NC(=O)c2sc3nc4c(cc3c2N)CCCCCC4)no1	2.2
Cc1ccc(S(=O)(=O)N/N=C/c2ccc(Cl)cc2)cc1	-0.02
COc1ccc(OC)c(CN2CCN(Cc3ccco3)CC2)c1	0.34
CC(C)(C)c1ccc(-c2nc(-c3ccccc3)no2)cc1	-0.66
CC1CN(c2nc3ccccc3nc2SCC(=O)N2CCOCC2)CC(C)O1 (stereo unspecified)	1.1
COc1ccc2nc(C)cc(N3CCOCC3)c2c1	-0.9
CC1Cc2cc(/C(O)=C3/C(=O)C(=O)N(CC4CCCO4)C34C(=O)N(C)c3ccccc34)ccc2O1 (stereo unspecified)	1.5
CSC1=NC=C(C#N)C2=NC(C)(c3ccc(Br)cc3)NN12 (stereo unspecified)	0.81
Cc1nc(-c2ccc(-c3nc(C)c(-c4ccccc4)o3)cc2)oc1-c1ccccc1	0.32
O=C1CC(Cc2ccccc2)C(=O)N1c1cccc(Cl)c1 (stereo unspecified)	1.8
C=CCSc1nc2c(c(=O)n1C)C1(CCCC1)Cc1ccccc1-2	1.4
Cc1cccc(C2Nc3cccc4cccc(c34)N2)c1	3.6*
O=C(O)CCC1CCCC(CCC(=O)O)C1=O (stereo unspecified)	-0.71
COc1ccc(C2(CNS(=O)(=O)c3ccccc3)CCCC2)cc1OC	5.9*
CCc1nc(N)ncc1-c1nnnn1-c1ccccc1	-1.1
SMILES	Dicer processing
Cn1c(=O)oc2cc(S(=O)(=O)Nc3ccc(O)cc3)ccc21	0.87
O=C(Nc1cccnc1)C1CC(c2cccc(Br)c2)=NO1 (stereo unspecified)	12
CCOC(=O)N/N=C(\CC)c1ccccc1	0.06
O=C(Nc1ccc(-c2nc3cc(Cl)ccc3o2)cc1)c1ccc([N+](=O)[O-])o1	1.2
O=C(C1CC(c2ccc(Cl)cc2)=NO1)N1CCCCC1 (stereo unspecified)	-1.6
O=S(=O)(c1ccc2ccccc2c1)N1CCN(Cc2ccc3c(c2)OCO3)CC1	6.6*
Cc1ccc(Sc2ccc(/C=C3/SC(=S)NC3=O)cc2[N+](=O)[O-])cc1	4.6*
CSC(=NC(=O)c1c(Cl)cccc1Cl)SC	-1.8
CCOC(=O)C1CN(C2CCCCC2)C(=O)C1=O (stereo unspecified)	5.1*
CN(C)c1ccc(C2Nc3ccc(C(=O)c4ccccc4)cc3NC3=C2C(=O)CCC3)cc1 (stereo unspecified)	5*
CCC(=O)Nc1ccc2c(c1)N(CC)C(C)(C)CC2C (stereo unspecified)	1.4
CC(C)c1cc(C(C)C)c([N+](=O)[O-])c(C(C)C)c1	-3.4
COc1ccc(-c2cn3ccccc3n2)cc1Br	1.1
CCOC(=O)c1ccc(N)c(N)c1	3.4*
CC(C)Cc1nnc(NC(=O)C2c3ccccc3Oc3ccccc32)s1	0.72
Cn1c(=O)c2c(-c3ccccc3)n(C(CO)(CO)CO)cc2n(C)c1=O	0.81
Cc1ncc(COn2c(-c3ccccc3)nc3ccccc3c2=O)c(CO)c1O	0.84
CSC(SC)=C(C#N)c1ccc([N+](=O)[O-])cc1	-0.37

Screening results: PubChem BioAssay, Center for Chemical Genomics, University of Michigan
